Data as given in publication PMC5540273 (PLoS ONE, 2017).

These compounds were tested on EPHA2. Conditions: concentration: 1 μM, replicates: in singlicate; n = 1.
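Also: KINOMEscan kinase panel screen.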

`CCn1c(-c2ccoc2)nc2cnccc21` [SB-733887] and `CCn1c(-c2nonc2N)nc2ccccc21` [SB-693162/GW549034] are the same in “%Inh” value: 0% for the first, 0% for the second.

`O=c1cc(N2CCOCC2)nc2n(Cc3ccc(F)c(Cl)c3)ccn12` [GSK2297099] and `O=C(Nc1ccc2c(c1)OCO2)NC1CCN(c2ccnc(NCc3ccc(F)cc3)n2)CC1` [GSK1379859] are the same in “%Inh” value: 0% for the first, 0% for the second.

`Cc1cccc(-c2nc(Nc3ccc4c(cnn4C)c3)c3ccccc3n2)n1` [GW876731] and `Cc1cc(Nc2nc(-c3cccc(C)n3)nc3ccccc23)ccn1` [GW872411] are the same in “%Inh” value: 0% for the first, 0% for the second.

`Cl.NS(=O)(=O)c1cccc(Nc2cc(-c3ccc(F)cc3)n[nH]2)c1` [GW824645] and `CN1C(=O)C(Nc2ccccc2)=C(c2ccccc2)C1=O` [SB-300079] are the same in “%Inh” value: 0% for the first, 0% for the second.

Going from `COc1cc(Nc2nccc(N3CCC(NC(=O)C4COc5ccccc5O4)C3)n2)cc(OC)c1OC` (stereo not drawn) [GSK1379761] to `COc1ccc(CNC(=O)NC2CCN(c3ccnc(Nc4ccc(F)cc4)n3)C2)cc1` (stereo not drawn) [GSK1379706], the “%Inh” value falls from 17% to 7%.

`COC(=O)c1c(-c2ccccc2)c2cc(Br)ccc2c(=O)n1Cc1ccc(NC(=O)CCC(=O)O)cc1` and `CCC(=O)c1c(-c2ccccc2)c2cc(Cl)ccc2c(=O)n1Cc1ccc(C(=O)O)cc1` are the same in “%Inh” value: 0% for the first, 0% for the second.

First: CN1C(=O)C(Nc2cc(Cl)c(O)c(Cl)c2)=C(c2ccc(Cl)cc2)C1=O [SB-404321]
Second: CCC(=O)c1c(-c2ccccc2)c2cc(Cl)ccc2c(=O)n1Cc1cc(S(C)(=O)=O)n(CC(N)=O)n1
The “%Inh” value of the first is lower: 0% for the first, 15% for the second.

Compared with `Nc1ncnc2c1ncn2-c1ccc(Cl)cc1` [AH2635], `Nc1ncnc2c1ncn2-c1cccc(F)c1` [SKF-97560] is lower in “%Inh” value: 12% for the first, 9% for the second.

Compared with `O=C(NCc1cccs1)c1cc(C(=O)c2c(Cl)cccc2Cl)c[nH]1` [GW823670], `O=C(Nc1n[nH]c2nc(-c3ccccc3)c(Cl)cc12)C1CC1` [SB-734909] is higher in “%Inh” value: 0% for the first, 24% for the second.

First: O=C(NCCNc1ccnc(Nc2ccc(F)cc2)n1)Nc1ccc2c(c1)OCO2 [GSK1379882]
Second: COc1ccc(Nc2nccc(N3CCC(NS(=O)(=O)c4ccc(NC(C)=O)cc4)C3)n2)cc1 (stereo not drawn) [GSK1379729]
The “%Inh” value of the first is lower: 0% for the first, 21% for the second.

`COc1cc2nccc(Nc3cccc(Oc4ccccc4)c3)c2cc1OC.Cl` [GW284543] and `COc1cc2ncn(-c3cc(OCCCc4ccccc4)c(C(N)=O)s3)c2cc1OC` [GSK205189] are the same in “%Inh” value: 0% for the first, 0% for the second.

First: COc1ccc(-c2cc3c(C)nc(N)nc3n([C@H]3CC[C@H](O)CC3)c2=O)cn1
Second: COc1ccc(-c2cc3c(C)nc(N)nc3n([C@H]3CC[C@H](OCCO)CC3)c2=O)cn1
The “%Inh” value of the first is higher: 8% for the first, 0% for the second.

`Nc1ncnc2c1ncn2-c1cccc2ccccc12` [SKF-97184] and `CCCC(=O)Nc1n[nH]c2ncc(-c3cccc4ccccc34)cc12` [SB-642057] are the same in “%Inh” value: 0% for the first, 0% for the second.

Going from `COc1cccc(C2=C(N(C)c3ccccc3)C(=O)NC2=O)c1` [SB-334865] to `Cc1cccc(-c2cc(-c3c[nH]nc3-c3ccccn3)ccn2)c1` [GW679395], the “%Inh” value rises from 4% to 7%.

First: Nc1nc(N)c2nc(-c3ccccc3)[nH]c2n1 [SKF-12778]
Second: Nc1n[nH]c2nnc(-c3ccccc3)c(-c3ccccc3)c12 [GW554060]
The “%Inh” value of the first is higher: 20% for the first, 6% for the second.

Going from `COc1cc2ncn(-c3cc(OCc4ccncc4Br)c(C(N)=O)s3)c2cc1OC` [GW854278] to `COc1cc2ncn(-c3cc(OCc4ccc(S(C)(=O)=O)cc4)c(C(N)=O)s3)c2cc1OC` [GW869979], the “%Inh” value falls from 10% to 0%.

Going from `Nc1nc(-c2ccccc2F)c(-c2ccnc3ccccc23)s1` [GW560459] to `Nc1nccc2scc(-c3ccc4c(c3)CCN4C(=O)Cc3ccccc3)c12` [GSK2576924], the “%Inh” value rises from 0% to 6%.

`Cc1ccc(-c2ccc3c(ccc4sc5c(c43)NC[C@@H](C)N=C5N(C)C)n2)cn1` and `CCCNC(=O)Nc1ccc(Oc2ncnc3ccn(C)c23)cc1` are the same in “%Inh” value: 0% for the first, 0% for the second.
